# G9a block: inhibitors of human histone lysine methyltransferase G9a | AID 504332 | Q96KQ7 | 350,000 tested, 8.8% active | Potency, µM (highest dose often 102 µM), for inactives: at the top dose activity, negative = inhibition, actives largely listed as inhibitors | G9a H3K9 monomethylation, AlphaScreen, 2 h; further: potency means the concentration at half of the fitted maximal effect; on the % scale 0 is the no-effect control and ±100 the full control effect; nearly all actives have a fitted effect of over 75% in size
#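 Signal arises when biotinylated H3K9 peptide, once monomethylated, bridges streptavidin donor and antibody-captured acceptor beads. Enzyme at 20 nM was preincubated 15 min with test compounds; peptide 500 nM and SAM 20 uM then reacted for 2 h.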
# PI5P4Ka inh: blocks human PI5P4K alpha kinase activity. P48426. 330,000 tested, 1.2% active. PI5P4Kalpha enzyme, ADP-Glo luminescence, 60 min; active compounds read low. max response, %; active means max response of -50% or lower; inconclusive means between -30% and -50%; inactive means -30% or higher; further: value at the top dose of about 77 µM; on the % scale 0 is the no-effect control and ±100 the full control effect
# Target sequence (P48426 whole entry, looked up): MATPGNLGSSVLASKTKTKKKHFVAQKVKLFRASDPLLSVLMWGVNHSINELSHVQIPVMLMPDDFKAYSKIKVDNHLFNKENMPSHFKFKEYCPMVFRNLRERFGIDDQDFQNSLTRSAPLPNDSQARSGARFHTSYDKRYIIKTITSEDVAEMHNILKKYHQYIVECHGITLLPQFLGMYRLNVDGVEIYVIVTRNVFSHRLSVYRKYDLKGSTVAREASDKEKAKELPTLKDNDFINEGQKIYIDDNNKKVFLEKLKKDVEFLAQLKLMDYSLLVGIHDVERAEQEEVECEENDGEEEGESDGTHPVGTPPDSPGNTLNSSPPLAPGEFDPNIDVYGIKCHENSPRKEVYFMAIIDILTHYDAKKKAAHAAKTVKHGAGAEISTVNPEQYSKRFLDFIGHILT
#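 Single end-point luminescence (ADP-Glo) quantified ADP from PI5P4Kalpha turnover; ATP 5 microM final, 1 h at RT, 0.1% CHAPS and 0.28 mM EGTA in HEPES pH 7.4.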
# JMJD2A Tudor inh: JMJD2A Tudor domain (human) inhibition; 390,000 tested, 4.4% active; AID 504339; Potency, µM (top dose mostly 114 µM), without a hit: at the highest dose activity change, negative = inhibition, actives largely listed as inhibitors; AlphaScreen JMJD2A-Tudor / H3K4me3 peptide binding; O75164; further: potency means the concentration at half of the fitted maximal effect; on the % scale 0 is the no-effect control and ±100 the full control effect; nearly all actives have a fitted effect of over 50% in size
# PLK1 PBD inh: inhibitors of human PLK1 polo-box domain binding | Plk1 PBD binding of FITC phosphopeptide, fluorescence polarization | Potency, µM, for the others: max response, negative = inhibition, hits mostly inhibitors | 360,000 tested, 2.8% active | AID 720504; further: potency means the concentration at half of the fitted maximal effect; series mostly up to about 57 µM; on the % scale 0 is the no-effect control and ±100 the full control effect; nearly all actives have a fitted effect of over 65% in size
# BAZ2B inh: inhibitors of human BAZ2B bromodomain; Q9UIF8; AlphaScreen BAZ2B-H3K14Ac peptide displacement; 360,000 tested, 4.4% active; Potency, µM (doses to about 114 µM), without a hit: top-dose activity change, negative = inhibition, hits mostly inhibitors; AID 504333; further: potency means the concentration at half of the fitted maximal effect; on the % scale 0 is the no-effect control and ±100 the full control effect; nearly all actives have a fitted effect of over 60% in size
#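 Complex of BAZ2B and biotin-H3K14Ac (50 nM apiece) forms over 30 min at RT, then faces library compounds up to 110 uM for another 30 min; AlphaScreen beads added, 20 min dark incubation, luminescence read.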
# HP1b chromo inh: HP1-beta chromodomain-methylated histone interaction inhibition. P83916. AlphaScreen HP1-beta / biotin-H3K9me3 peptide binding. Potency, µM (top dose mostly 114 µM), without a hit: at the highest dose activity change, negative = inhibition, most hits filed as inhibitors. 390,000 tested, 0.56% active. AID 540317; further: potency means the concentration at half of the fitted maximal effect; nearly all actives have a fitted effect of over 70% in size
# Target sequence (P83916 whole entry, looked up): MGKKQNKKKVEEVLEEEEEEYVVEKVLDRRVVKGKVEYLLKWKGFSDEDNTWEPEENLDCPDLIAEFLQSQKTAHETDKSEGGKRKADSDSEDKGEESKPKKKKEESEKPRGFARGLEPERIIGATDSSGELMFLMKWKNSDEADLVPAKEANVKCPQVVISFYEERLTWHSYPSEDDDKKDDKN
#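 HP1-beta protein (50 nM final) preincubated 30 min at room temperature with biotinylated H3(1-18)K9me3 peptide (50 nM) in PBS pH 7.4, 0.01% Tween-20, then compound added for 30 min. AlphaScreen streptavidin donor/nickel chelate acceptor beads (10 ug/mL final), 30 min dark, luminescence read.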
# Starred values were filed as active, the others as inactive; ? = inconclusive; nt = not tested or not shown; [ ] = remark or other dose. Compounds with a hit are over-represented: about 12% of the library has one in this group of screens. Unless noted, the call rests on the fitted dose curve; in most records, active means well fitted curve in the direction sought with a large enough effect; inconclusive means small, poorly fitted or top-dose-only effect, or another doubt; inactive means no such curve, though single readings can be large; an effect the other way counts as inactive or inconclusive.
SMILES,G9a block,PI5P4Ka inh,JMJD2A Tudor inh,PLK1 PBD inh,BAZ2B inh,HP1b chromo inh
CC(C)c1ccc(CNc2ccc3c(c2)ncn3C)cc1,?,-2,?,2%,40µM*,1%
O=C(Nc1ccccn1)c1ccc2c(c1)OCO2,50µM*,-3,-5%,2%,-16%,43%
CCOc1ccc(S(=O)(=O)NCC(c2ccco2)S(=O)(=O)c2cccs2)cc1 (configuration not stated),-46%[59 µM],nt,-17%,nt,-11%,12%
O=C(CCS(=O)(=O)c1ccccc1)N(CCCN1CCOCC1)c1nc2c(F)cccc2s1,14µM*,13,-11%,?,?,35%
Cc1cccc(C(=O)NCCC(=O)Nc2ccc(C#N)cc2)c1,0%,0,-3%,-14%,0%,7%
CCn1cc(C(=O)N2CCN(c3cccc(Cl)c3)CC2)c(=O)c2cc(S(=O)(=O)N3CCCCC3)ccc21,-14%[59 µM],nt,-24%,nt,nt,-7%
COc1ccc(Cl)cc1NC(=O)N1CCC(CN2CCCCCC2)CC1,?,nt,-9%,nt,-16%,16%
CC/C(=N\NC(=S)Nc1ccc(OC)cc1)c1ccc(OC(F)F)cc1,40µM*,5,?,-8%,?,?
CCC(c1nnnn1Cc1ccco1)N(Cc1ccccc1OC)Cc1cc2cc(C)ccc2[nH]c1=O (configuration not stated),-6%[59 µM],-12,?,-10%,3%,-2%
COC(=O)C1=C(C(=O)OC)C(c2ccccc2O)c2sc(=O)[nH]c2S1 (configuration not stated),10µM*,-28,-15%,4.2µM*,?,10%
COc1ccc(C(=O)NC(=S)Nc2ccc(S(N)(=O)=O)cc2)cc1,?,3,-15%,-6%,-10%,18%
Cc1ccc(Cl)cc1N1CCN(c2ncnc3onc(C)c23)CC1,-4%[59 µM],nt,-9%,nt,-1%[57.1 µM],12%
COc1ccc2nc(N3CCCCC3)c(/C=C3\SC(=S)NC3=O)cc2c1,11µM*,?,28µM*,?,25µM*,?
CCN(CC)C(=O)C1CCCN(C/C(C)=C/c2ccccc2)C1 (configuration not stated),16µM*,nt,1.6µM*,-3%,50µM*,?
COc1ccc(-n2c(=O)c3ccc(C(=O)NCc4ccc(C)cc4)cc3n(CC(=O)Nc3ccc(F)cc3)c2=O)cc1,2%[59 µM],nt,1%,nt,nt,26%
O=C(O)CCN1CCc2ccccc2C1c1cccs1 (configuration not stated),50µM*,3,3%,-3%,-38%,36%
Fc1ccc(/C=C2\CCCC3=C2NC(=S)NC3c2ccc(F)cc2)cc1 (configuration not stated),22µM*,nt,nt,nt,?,nt
N#C/C(=C/c1cc[nH]c1)C(N)=S,?,-25,-22%,-18%,-33%,14%
Cc1ccc2[nH]c3c(c2c1)CN(C(=O)CN1c2ccc(F)cc2CCC1C)CC3 (configuration not stated),32µM*,7,45µM*,-2%,40µM*,?
CC1Cc2ccccc2N1C(=O)CN1CCN(S(=O)(=O)c2ccc3c(c2)OCCCO3)CC1 (configuration not stated),nt,-7,nt,-18%,nt,nt
CCN(CCCNC(=O)CCn1c(=O)[nH]c2ccccc2c1=O)c1ccccc1,50µM*,nt,-27%,-6%,-1%,13%
Cc1ccc(NC(=O)CC(O)(C(F)(F)F)C(F)(F)F)cc1,13%,6,45%,2%,9%,44%
CC(=O)Oc1ccc(C2(C)CC(C)(C)Oc3cc(OC(C)=O)ccc32)c(OC(C)=O)c1 (configuration not stated),nt,-5,-7%,0%,?,19%
O=C(Nc1ccc(Nc2ccncc2)cc1)c1ccc(Nc2ccnc3ccc([N+](=O)[O-])cc23)cc1[N+](=O)[O-],50µM*,-54*,?,-6%,-18%,-37%
COc1ccc(S(=O)(=O)N2CCC(C(=O)NCc3ccncc3)CC2)cc1OC,-5%,-11,5%,-6%,-12%,42%
SMILES,G9a block,PI5P4Ka inh,JMJD2A Tudor inh,PLK1 PBD inh,BAZ2B inh,HP1b chromo inh
COc1ccccc1C1N=C(Nc2nc3ccccc3o2)NC2=C1C(=O)CC(C)(C)C2 (configuration not stated),nt,nt,-19%[57.1 µM],nt,nt,5%[57 µM]
COc1ccc(-c2c(Sc3ccccc3)c3cc(-c4ccc5c(c4)OCO5)ccc3n2C)cc1,nt,-3,nt,4%,nt,nt
COc1cccc(C(=O)NNC(=O)c2ccccc2)c1,?,-1,-4%,4%,-19%,42%
CC(C)CC(=O)O/N=C1\C(=O)N(c2ccccc2)c2ccccc21,25%,5,-17%[11.4 µM],30µM*,-5%[57.1 µM],-14%
c1ccc(CSc2nnc([C@@H]3CCCN3)o2)cc1,nt,1,?,-2%,50µM*,70%
COc1cccc(C(=O)C(=O)N2CCN(C(=O)OCc3ccccc3)CC2)c1,nt,3,nt,1%,nt,nt
Nn1cnc2scc(-c3ccco3)c2c1=O,10%[59 µM],-10,-10%,-16%,-3%,16%
Cc1ccccc1NC(=O)COC(=O)c1ccc(C)c(S(=O)(=O)N2CCCCC2)c1,nt,4,nt,6%,nt,nt
CC(C)Cc1nnc(NC(=O)c2cccc(S(=O)(=O)N3CCOCC3)c2)s1,-40%[59 µM],-2,-16%,-6%,7%,25%
COC(=O)C1Cc2c([nH]c3ccccc23)C(C(C)C)N1 (configuration not stated),45µM*,-16,-2%,1%,-13%,20%
CCc1ccc(N2CC(C(=O)N/N=C/c3ccccc3OC)CC2=O)cc1 (configuration not stated),1%,6,?,-3%,0%,24%
CS(=O)(=O)c1cccc(C(=O)OCC(=O)NC(=O)Nc2ccccc2F)c1,nt,10,-17%,-4%,nt,18%[57 µM]
COC(=O)c1ccc(NC(=S)NC(=O)c2cccnc2)cc1,nt,-2,-3%,-7%,-13%,19%
CN1CCC/C1=C1/C(=O)N(c2ccccc2)N=C1NC(=O)Nc1cccc(Cl)c1,-36%,?,20µM*,3.8µM*,-18%,-16%
Cc1ccc(S(=O)(=O)N2CC(O)CC2C(=O)OCc2nc3sc(C)c(C)c3c(=O)[nH]2)cc1 (configuration not stated),4µM*,6,0%,-3%,-2%,27%
CON=C(C(=O)NC1C(=O)N2C(C(=O)O)=C(CSc3nc(=O)c(=O)[nH]n3C)CSC12)c1csc(N)n1 (configuration not stated),nt,-12,50µM*,?,nt,-11%
CCOc1ccc(OCC)c(NC(=O)C2C3C=CC(O3)C2C(=O)NCc2ccco2)c1 (configuration not stated),50µM*,nt,?,-4%,?,-14%
CCOc1ncccc1C(=O)Nc1ccc(Cl)cc1,6%[59 µM],0,?,11µM*,43%,17%
COc1ccc(/C=N/N=C2/SCC(=O)N2Cc2ccccc2)cc1,nt,7,-6%,-2%,0%,25%
COc1ccc(N2CCN(C(=O)c3ccc(N(C)S(=O)(=O)c4ccc(OC)cc4)cc3)CC2)cc1,nt,?,18µM*,13µM*,?,?

# High-throughput results from PubChem.
